From PubChem BioAssay come the findings set out here.

A short description of test [1]: inhibitors of TNFa-induced NFkB p65 translocation, primary screen, imaging, HUVEC, MLSMR starter and 10KST1 sets (AID 438;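 active = inhibition above 20% together with a positive visual image hit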;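 note: compound added about 3h40 before a 20 min TNFalpha stimulation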;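 for inhibition: signal is the nuclear over cytoplasmic p65 intensity ratio per well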). The conditions noted are these: HUVEC TNFa-induced p65 nuclear translocation; cell count: measured here: nuclei count (cytotoxicity indicator), at 2.08 µM; inhibition: at 2 µM, stronger effect = higher value, 0% TNFa-plus-vehicle, 100% no-TNFa wells.
Test [2] is described as follows: inhibitors of mutant huntingtin aggregation, primary screen, imaging, exon1htt(103Q)mCFP cells, high-content imaging (AID 483;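 active = visual image review flags a hit and inhibition of aggregation exceeds 20%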;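 note: compound exposure lasted 3 days before fixation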;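 for nuclei count: percent of the per-plate median nuclei count of sample wells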). To be noted: exon1htt(103Q)mCFP cell line, aggregate imaging, at 2 µM; inhibition of aggregation: stronger effect = higher value; nuclei count: measured here: cell count, toxicity.
The nature of test [3]: inhibitors of E-selectin induction by TNFa, primary screen, imaging, HUVEC, immunofluorescence, MLSMR starter and 10KST1 sets (AID 487;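 active = visually confirmed hit in the image check and inhibition above 20%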;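 for inhibition: signal is fraction of cell area covered by stained E-selectin grains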;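 for nuclei count: 100% = median nuclei count of all wells on the same plate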). To be noted: HUVEC TNFalpha-induced E-selectin immunofluorescence imaging, at 2 µM; inhibition: stronger effect = higher value; nuclei count: measured here: cell number, toxicity.
For test [4], the target named is Voltage-gated potassium channel subunit beta-2 (Rattus norvegicus) (UniProt P62483). Nature of the test: KvBeta enzyme negative modulators, primary screen, biochemical, NADPH fluorescence (AID 622;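 active = fluorescence slope higher than the sample average by over 3 SD, cut at about -0.22 in these data, passing the limit was not always enough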;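 note: slope of raw intensity against log time taken from 70 to 1610 s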). To be noted: recombinant KvBeta, 4-cyanobenzaldehyde reduction, at 10 µM, stronger effect = higher value.
Voltage-gated potassium channel subunit beta-2 (Rattus norvegicus), sequence (P62483 whole entry, looked up): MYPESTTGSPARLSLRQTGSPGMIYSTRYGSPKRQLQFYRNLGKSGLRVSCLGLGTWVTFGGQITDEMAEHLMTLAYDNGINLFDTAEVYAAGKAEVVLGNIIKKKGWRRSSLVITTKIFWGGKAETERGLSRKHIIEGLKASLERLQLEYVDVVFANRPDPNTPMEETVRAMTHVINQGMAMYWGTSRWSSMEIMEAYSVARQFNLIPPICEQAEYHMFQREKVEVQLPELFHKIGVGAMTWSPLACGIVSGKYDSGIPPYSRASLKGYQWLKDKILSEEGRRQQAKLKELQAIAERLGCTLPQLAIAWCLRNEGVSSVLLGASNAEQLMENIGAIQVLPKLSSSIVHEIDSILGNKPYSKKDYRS
The target is the same in test [5]. Nature of the test: KvBeta positive modulators, primary screen, biochemical, NADPH fluorescence (AID 623).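 Note: fluorescence intensity change per second fitted from 20 to 320 s.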 The conditions noted are these: Recombinant KvBeta, NADPH fluorescence decrease slope, 10 min; at 10 µM; stronger effect = lower value.
Test [6] addresses Alpha-2C adrenergic receptor (Homo sapiens) (UniProt P18825). Nature of the test: modulators of alpha2C/GIRK thallium flux, primary screen, cell-based, HEK293 alpha2C/GIRK1/2 (AID 624;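 active = fluorescence slope after compound addition differing from the mean of all screened samples at 99.7% confidence, in either direction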;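 note: slope of fluorescence ratio to pre-addition baseline per second over 15 to 24 s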). To be noted: thallium flux BTC fluorescence, at 10 µM, actives lie on both sides.
Test [7] in a line: inhibitors of Sendai virus-induced IRF3 signaling, primary screen, TLR/RLR signaling modifier project, cell-based, Sendai virus stimulus, luciferase, 10K MLSCN set (AID 602276;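 active = inhibition at or above 50% at 10 µM; inactive = inhibition below 50%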;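 note: firefly luciferase from ISG56 promoter only with Renilla not read in this screen; 0% = Sendai virus plus DMSO and 100% = medium plus DMSO without virus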). The conditions noted are these: HEK293 RL24 IRF3 luciferase reporter, at 10 µM, stronger effect = higher value.
The nature of test [8]: inhibitors of poly I:C-induced TLR3 signaling, primary screen, cell-based, poly I:C stimulus, luciferase, 10K MLSCN set (AID 602277;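 active = inhibition of the reporter signal at or above 50%; inactive = inhibition below 50%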). The conditions noted are these: HEK293-TLR3 RL24 IRF3 luciferase reporter, at 10 µM, stronger effect = higher value. Background: A reporter such as luciferase makes a cellular process visible.

Activity calls are given as the source filed them.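 Rule for the calls, unless noted: active = NADPH fluorescence slope more negative than the mean of all samples by about 3 SD, 99.7% confidence; inactive = the rest.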

Alpha-2C adrenergic receptor (Homo sapiens), sequence (P18825 whole entry, looked up): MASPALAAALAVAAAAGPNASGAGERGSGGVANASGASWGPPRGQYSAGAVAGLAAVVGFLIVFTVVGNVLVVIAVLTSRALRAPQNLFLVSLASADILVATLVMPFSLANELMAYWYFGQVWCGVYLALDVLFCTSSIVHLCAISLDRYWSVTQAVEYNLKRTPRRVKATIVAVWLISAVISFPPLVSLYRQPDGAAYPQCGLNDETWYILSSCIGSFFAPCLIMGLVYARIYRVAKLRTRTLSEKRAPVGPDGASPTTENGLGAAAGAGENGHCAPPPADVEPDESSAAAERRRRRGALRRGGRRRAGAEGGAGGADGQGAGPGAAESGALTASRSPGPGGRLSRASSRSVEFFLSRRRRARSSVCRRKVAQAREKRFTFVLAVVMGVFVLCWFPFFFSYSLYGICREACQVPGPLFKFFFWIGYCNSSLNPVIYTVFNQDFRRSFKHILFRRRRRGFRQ

One may read the inhibition as the drop in the measured response relative to a control, in per cent. As to `O=S(=O)(NC1CCCC1)c1ccccc1Cl`, the cell count in test [1] was determined as 739. Also, the inhibition is -7.3% (inactive) in test [1], -21.2% (inactive) in test [3], 7.42% (inactive) in test [7] and 15.4% (inactive) in test [8]. In addition, the inhibition of aggregation in test [2] was -2.5% (inactive). Besides, the nuclei count in test [2] amounted to 111%; in test [3], 116%. Moreover, the fluorescence slope in test [4] was -0.455 (inactive). In addition, in test [5], the NADPH fluorescence slope was -3.7e-05 (inactive). Moreover, in test [6], the slope was 0.00495 (inactive).
As to `CCN(CC)S(=O)(=O)c1ccc(NC2CCCc3ccccc32)nc1` (configuration not stated), in test [1], the cell count is 451. Besides, the inhibition in test [1] is 7.1% (inactive); in test [7], 11.9% (inactive); in test [8], 17.1% (inactive). Besides, the inhibition of aggregation in test [2] is 15.4% (inactive). The nuclei count in test [2] amounted to 103%; in test [3], 163%. Besides, the fluorescence slope in test [4] is -0.594 (inactive). Further, in test [5], the NADPH fluorescence slope was -3e-05 (inactive). In addition, in test [6], the slope is 0.00558 (inactive).
With `Cc1cccc(NC(=O)CSc2nnc(-c3ccccc3C)o2)c1`, the cell count in test [1] amounted to 414. The inhibition in test [1] is 0.8% (inactive); in test [7] it was -55.2% (inactive); in test [8] it was -86.9% (inactive). Further, the inhibition of aggregation in test [2] is -0.2% (inactive). The nuclei count in test [2] is 92%; in test [3], 116%. For the same compound, in test [4], the fluorescence slope was -0.32 (inactive). In addition, the NADPH fluorescence slope in test [5] was -4.9e-05 (inactive). Moreover, in test [6], the slope is 0.00441 (inactive).
`CC1CCN(Cc2ccc(-c3nn[nH]n3)cc2)CC1`: the cell count in test [1] worked out at 582. Also, the inhibition in test [1] is -2.9% (inactive); in test [3] it was -29.4% (inactive); in test [7], 15.7% (inactive); in test [8] it was 27.1% (inactive). For the same compound, the inhibition of aggregation in test [2] is 17.9% (inactive). The nuclei count amounted to 96.8% in test [2] and 90.6% in test [3]. Besides, the fluorescence slope in test [4] is -0.659 (inactive). Also, in test [5], the NADPH fluorescence slope is 2.2e-05 (inactive). Besides, the slope in test [6] was 0.00582 (inactive).
In the case of `CCOc1ccc(Nc2nc(Cc3nnc(SCC(N)=O)o3)cs2)cc1`, the cell count in test [1] was determined as 453. For the same compound, the inhibition in test [1] was 6.7% (inactive); in test [7], 9.26% (inactive); in test [8], 14% (inactive). Further, in test [2], the inhibition of aggregation is -0.8% (inactive). Besides, the nuclei count was 104% in test [2] and 154% in test [3]. The fluorescence slope in test [4] is -0.608 (inactive). For the same compound, the NADPH fluorescence slope in test [5] was -2.2e-05 (inactive). The slope in test [6] is 0.00638 (inactive).
Turning to `CS(=O)(=O)N1CCN(c2ccccc2NC(=O)c2cccs2)CC1`, the cell count in test [1] was found to be 629. In addition, the inhibition is 0.5% (inactive) in test [1], -0.6% (inactive) in test [3], 11.6% (inactive) in test [7] and 18.8% (inactive) in test [8]. Further, the inhibition of aggregation in test [2] is -6.7% (inactive). Besides, the nuclei count in test [2] turned out to be 105%; in test [3] it was 89.5%. Moreover, in test [4], the fluorescence slope is -0.501 (inactive). Besides, the NADPH fluorescence slope in test [5] is 1.2e-05 (inactive). Moreover, the slope in test [6] is 0.00365 (inactive).
For the compound `Cn1c(=O)c2c(nc(NCCNC(=O)c3ccco3)n2Cc2ccccc2Cl)n(C)c1=O`, in test [1], the cell count was determined as 424. Moreover, the inhibition in test [1] was 7.1% (inactive); in test [7], -7.85% (inactive); in test [8], 2.32% (inactive). For the same compound, in test [2], the inhibition of aggregation was 1.7% (inactive). For the same compound, the results for the nuclei count in test [2] and in test [3] were 98.3% and 136%, respectively. In addition, the fluorescence slope in test [4] is -0.354 (inactive). Besides, the NADPH fluorescence slope in test [5] is -2.6e-05 (inactive). In addition, the slope in test [6] is 0.00598 (inactive).
Turning to `CCOC(=O)c1cnn(-c2cc(C)c3cc(C)cc(C)c3n2)c1N`, in test [1], the cell count is 494. For the same compound, the inhibition in test [1] is 9% (inactive); in test [7], -17.1% (inactive); in test [8] it was -21.2% (inactive). The inhibition of aggregation in test [2] was -9.8% (inactive). Besides, the nuclei count in test [2] came to 110%; in test [3] it was 152%. For the same compound, the fluorescence slope in test [4] was -0.545 (inactive). Further, in test [5], the NADPH fluorescence slope is 2e-05 (inactive). In test [6], the slope is 0.00906 (inactive).
In the case of `CCOC(=O)Cc1c(C)c2c(O)cc(O)cc2oc1=O`, the cell count in test [1] was 450. Moreover, the inhibition in test [1] is 9% (inactive); in test [7], 15.2% (inactive); in test [8] it was 9.57% (inactive). The inhibition of aggregation in test [2] was -19.7% (inactive). The results for the nuclei count in test [2] and in test [3] were 111% and 150%, respectively. Also, in test [4], the fluorescence slope is -0.0503 (inactive). In test [5], the NADPH fluorescence slope is 6.3e-06 (inactive). The slope in test [6] was 0.00591 (inactive).
In the case of `Cc1noc(C)c1S(=O)(=O)N1CCCC(C(=O)NCCc2ccc(Cl)cc2)C1` (configuration not stated), the cell count in test [1] was 402. The inhibition in test [1] is 7.3% (inactive); in test [3], -78.1% (inactive); in test [7], 11.6% (inactive); in test [8], 7.58% (inactive). Besides, the inhibition of aggregation in test [2] is -8.8% (inactive). In addition, the nuclei count came to 107% in test [2] and 106% in test [3]. The fluorescence slope in test [4] was -0.471 (inactive). Moreover, the NADPH fluorescence slope in test [5] was -0.000191 (inactive). Further, in test [6], the slope was 0.00592 (inactive).
Turning to `COC(=O)c1c(N)sc(C(=O)N2CCOCC2)c1C`, in test [1], the cell count was determined as 261. Besides, the inhibition in test [1] was -5.1% (inactive); in test [3], 60.2% (inactive); in test [7], -4.15% (inactive); in test [8], -5.07% (inactive). Also, the inhibition of aggregation in test [2] was 3% (inactive). The nuclei count was 82.3% in test [2] and 32.3% in test [3]. Also, the fluorescence slope in test [4] is -0.439 (inactive). In addition, in test [5], the NADPH fluorescence slope is -5.8e-06 (inactive). Also, the slope in test [6] is 0.00581 (inactive).
As to `CCn1c(=O)c(=O)[nH]c2cc(C(=O)N3CCN(c4ccccc4F)CC3)ccc21`, the cell count in test [1] amounted to 688. Further, the inhibition in test [1] was -6.1% (inactive); in test [3], -16.5% (inactive); in test [7] it was 5.11% (inactive); in test [8] it was 6.91% (inactive). For the same compound, in test [2], the inhibition of aggregation is -40.8% (inactive). Also, the results for the nuclei count in test [2] and in test [3] were 81.5% and 110%, respectively. In addition, in test [4], the fluorescence slope was -0.594 (inactive). Further, the NADPH fluorescence slope in test [5] was -3e-05 (inactive). Besides, the slope in test [6] is 0.0083 (inactive).
With `Cn1nc(CC(=O)Nc2ccc(N3CCN(C(=O)OC(C)(C)C)CC3)cc2)c2ccccc2c1=O`, in test [1], the cell count was determined as 639. The inhibition in test [1] was -32.6% (inactive); in test [3], -34.7% (inactive); in test [7], -10.5% (inactive); in test [8] it was -50.4% (inactive). Moreover, in test [2], the inhibition of aggregation was -11.8% (inactive). Further, the values for the nuclei count in test [2] and in test [3] were 91.2% and 99%, respectively. Moreover, in test [4], the fluorescence slope was -0.493 (inactive). Further, in test [5], the NADPH fluorescence slope was 8.9e-05 (inactive). Also, in test [6], the slope was 0.00619 (inactive).
